Key:
Experiment in all cases: log2 ratio of Biotin-Ahx-Ub-VS probe labelling (fragment/DMSO); higher = less target engagement (more negative = stronger competition), active = hit call of the paper (q ≤ 0.05, log2 ratio ≤ -1)
Details in all cases: compound concentration: 200 uM; treatment time: 3 h
[1] = molecular target: T1, USP42 (UniProt Q9H9J4)
T1 sequence (whole entry): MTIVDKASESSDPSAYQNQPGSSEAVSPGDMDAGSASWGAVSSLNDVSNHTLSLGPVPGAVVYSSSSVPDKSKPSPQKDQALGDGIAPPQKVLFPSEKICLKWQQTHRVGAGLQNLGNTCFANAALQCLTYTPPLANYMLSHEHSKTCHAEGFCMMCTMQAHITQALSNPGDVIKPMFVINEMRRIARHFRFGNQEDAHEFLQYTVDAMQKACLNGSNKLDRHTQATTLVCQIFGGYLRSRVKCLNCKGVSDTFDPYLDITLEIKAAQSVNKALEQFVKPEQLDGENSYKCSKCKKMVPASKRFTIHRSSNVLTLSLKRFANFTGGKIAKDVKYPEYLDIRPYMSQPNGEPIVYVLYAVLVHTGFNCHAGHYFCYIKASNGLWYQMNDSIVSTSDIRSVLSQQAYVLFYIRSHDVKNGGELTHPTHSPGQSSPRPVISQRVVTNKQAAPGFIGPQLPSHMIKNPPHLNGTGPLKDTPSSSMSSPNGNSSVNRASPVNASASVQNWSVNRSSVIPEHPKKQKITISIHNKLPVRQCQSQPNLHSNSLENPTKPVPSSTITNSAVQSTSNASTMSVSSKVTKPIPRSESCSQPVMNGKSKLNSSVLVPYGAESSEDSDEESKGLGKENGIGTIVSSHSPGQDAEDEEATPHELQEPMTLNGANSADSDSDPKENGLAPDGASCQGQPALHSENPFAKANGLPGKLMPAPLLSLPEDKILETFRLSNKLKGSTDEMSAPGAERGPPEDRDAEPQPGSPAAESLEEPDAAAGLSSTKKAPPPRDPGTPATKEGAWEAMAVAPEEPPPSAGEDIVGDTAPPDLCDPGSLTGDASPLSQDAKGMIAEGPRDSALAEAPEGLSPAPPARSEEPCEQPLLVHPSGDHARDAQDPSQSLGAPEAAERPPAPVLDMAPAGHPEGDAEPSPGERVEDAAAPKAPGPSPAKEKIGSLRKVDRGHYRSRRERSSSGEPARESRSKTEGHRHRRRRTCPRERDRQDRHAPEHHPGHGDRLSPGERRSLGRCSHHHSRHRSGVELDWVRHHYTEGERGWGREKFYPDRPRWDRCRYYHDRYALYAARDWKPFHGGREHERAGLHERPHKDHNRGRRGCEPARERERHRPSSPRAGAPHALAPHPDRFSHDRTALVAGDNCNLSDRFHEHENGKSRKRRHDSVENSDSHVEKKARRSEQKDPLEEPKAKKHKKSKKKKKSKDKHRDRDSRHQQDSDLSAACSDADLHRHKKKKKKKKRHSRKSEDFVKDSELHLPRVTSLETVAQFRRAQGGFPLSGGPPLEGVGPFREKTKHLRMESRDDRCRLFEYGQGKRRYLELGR
Outline: (§1)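 Labelled DUBs from HEK293T lysate were NeutrAvidin-enriched, digested with LysC and trypsin, and run by diaPASEF LC-MS/MS. Before that, each 495 µg sample in Tris/CHAPS/IGEPAL buffer with protease inhibitors was treated in triplicate with fragment at 200 µM or vehicle for 3 h, then with Biotin-Ahx-Ub-VS at 0.5 µM final for 1 h. Values are average log2 ratios of fragment over vehicle by unpaired t-test, based on global-median-normalised Spectronaut label-free quantities from proteins with ≥2 unique peptides.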

[2] = molecular target: USP46 (UniProt P62068)
Outline: as §1

[3] = molecular target: T2, USP47 (UniProt Q96K76)
T2 sequence (whole entry): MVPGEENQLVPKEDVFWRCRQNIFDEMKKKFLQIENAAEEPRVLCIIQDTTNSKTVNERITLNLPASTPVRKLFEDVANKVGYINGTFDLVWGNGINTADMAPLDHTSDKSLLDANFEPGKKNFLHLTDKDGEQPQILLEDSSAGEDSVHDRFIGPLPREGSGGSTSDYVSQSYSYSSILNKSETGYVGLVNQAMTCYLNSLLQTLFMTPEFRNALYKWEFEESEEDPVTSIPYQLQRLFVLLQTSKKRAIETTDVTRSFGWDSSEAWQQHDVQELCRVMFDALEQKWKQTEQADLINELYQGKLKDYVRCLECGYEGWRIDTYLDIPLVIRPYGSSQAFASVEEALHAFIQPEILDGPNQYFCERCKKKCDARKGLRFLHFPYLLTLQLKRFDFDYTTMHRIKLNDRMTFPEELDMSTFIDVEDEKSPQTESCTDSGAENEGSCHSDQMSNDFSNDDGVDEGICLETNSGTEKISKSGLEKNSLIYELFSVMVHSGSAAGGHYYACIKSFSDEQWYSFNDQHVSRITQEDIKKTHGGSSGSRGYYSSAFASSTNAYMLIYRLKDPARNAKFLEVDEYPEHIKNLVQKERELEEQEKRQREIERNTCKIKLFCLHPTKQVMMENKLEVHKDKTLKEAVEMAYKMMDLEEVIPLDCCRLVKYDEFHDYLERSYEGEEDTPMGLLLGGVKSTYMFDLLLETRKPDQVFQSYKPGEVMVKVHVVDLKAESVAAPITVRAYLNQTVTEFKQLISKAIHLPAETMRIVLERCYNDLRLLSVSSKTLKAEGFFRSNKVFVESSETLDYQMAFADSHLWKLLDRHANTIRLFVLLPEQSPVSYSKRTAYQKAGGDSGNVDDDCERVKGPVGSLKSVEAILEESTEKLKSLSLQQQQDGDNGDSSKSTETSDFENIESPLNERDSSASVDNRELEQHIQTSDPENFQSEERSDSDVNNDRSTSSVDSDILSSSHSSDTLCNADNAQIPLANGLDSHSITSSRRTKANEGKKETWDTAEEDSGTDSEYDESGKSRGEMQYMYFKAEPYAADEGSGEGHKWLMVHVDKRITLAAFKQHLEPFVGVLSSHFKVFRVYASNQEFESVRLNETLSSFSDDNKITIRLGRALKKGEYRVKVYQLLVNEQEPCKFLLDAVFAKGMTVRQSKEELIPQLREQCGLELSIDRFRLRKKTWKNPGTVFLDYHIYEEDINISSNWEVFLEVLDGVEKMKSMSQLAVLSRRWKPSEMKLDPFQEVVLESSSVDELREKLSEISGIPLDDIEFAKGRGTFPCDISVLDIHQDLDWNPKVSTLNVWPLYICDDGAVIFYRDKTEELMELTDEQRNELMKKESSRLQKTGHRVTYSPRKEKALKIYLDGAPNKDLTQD
Outline: as §1

[4] = molecular target: T3, USP48 (UniProt Q86UV5)
T3 sequence (whole entry): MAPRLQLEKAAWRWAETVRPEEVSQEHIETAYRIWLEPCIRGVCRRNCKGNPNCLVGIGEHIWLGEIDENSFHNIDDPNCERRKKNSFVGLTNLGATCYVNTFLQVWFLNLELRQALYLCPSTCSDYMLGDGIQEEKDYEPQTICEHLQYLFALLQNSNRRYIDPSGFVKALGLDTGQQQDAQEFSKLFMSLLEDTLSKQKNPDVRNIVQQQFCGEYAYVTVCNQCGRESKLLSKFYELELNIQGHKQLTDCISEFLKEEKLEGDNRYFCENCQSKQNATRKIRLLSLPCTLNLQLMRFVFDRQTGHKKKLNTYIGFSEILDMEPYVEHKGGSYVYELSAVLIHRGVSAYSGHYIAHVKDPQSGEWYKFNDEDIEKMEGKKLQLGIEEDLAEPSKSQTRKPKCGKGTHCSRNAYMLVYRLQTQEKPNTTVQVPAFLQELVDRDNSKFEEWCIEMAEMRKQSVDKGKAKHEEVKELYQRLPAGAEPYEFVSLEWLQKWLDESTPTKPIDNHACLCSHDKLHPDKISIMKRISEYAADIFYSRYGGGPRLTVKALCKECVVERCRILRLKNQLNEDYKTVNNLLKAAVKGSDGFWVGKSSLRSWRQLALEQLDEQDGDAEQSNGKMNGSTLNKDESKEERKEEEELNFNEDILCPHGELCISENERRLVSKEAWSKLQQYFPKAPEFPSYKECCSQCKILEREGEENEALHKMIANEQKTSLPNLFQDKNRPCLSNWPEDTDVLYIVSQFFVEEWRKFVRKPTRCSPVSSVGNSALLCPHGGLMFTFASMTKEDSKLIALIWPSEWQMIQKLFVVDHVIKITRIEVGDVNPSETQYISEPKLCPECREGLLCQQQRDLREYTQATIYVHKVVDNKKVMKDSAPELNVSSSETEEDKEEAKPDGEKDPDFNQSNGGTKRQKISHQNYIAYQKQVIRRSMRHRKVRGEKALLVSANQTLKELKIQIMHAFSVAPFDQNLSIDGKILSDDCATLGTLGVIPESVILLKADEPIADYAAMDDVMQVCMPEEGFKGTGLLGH
Outline: as §1

[5] = molecular target: T4, USP5 (UniProt P45974)
T4 sequence (whole entry): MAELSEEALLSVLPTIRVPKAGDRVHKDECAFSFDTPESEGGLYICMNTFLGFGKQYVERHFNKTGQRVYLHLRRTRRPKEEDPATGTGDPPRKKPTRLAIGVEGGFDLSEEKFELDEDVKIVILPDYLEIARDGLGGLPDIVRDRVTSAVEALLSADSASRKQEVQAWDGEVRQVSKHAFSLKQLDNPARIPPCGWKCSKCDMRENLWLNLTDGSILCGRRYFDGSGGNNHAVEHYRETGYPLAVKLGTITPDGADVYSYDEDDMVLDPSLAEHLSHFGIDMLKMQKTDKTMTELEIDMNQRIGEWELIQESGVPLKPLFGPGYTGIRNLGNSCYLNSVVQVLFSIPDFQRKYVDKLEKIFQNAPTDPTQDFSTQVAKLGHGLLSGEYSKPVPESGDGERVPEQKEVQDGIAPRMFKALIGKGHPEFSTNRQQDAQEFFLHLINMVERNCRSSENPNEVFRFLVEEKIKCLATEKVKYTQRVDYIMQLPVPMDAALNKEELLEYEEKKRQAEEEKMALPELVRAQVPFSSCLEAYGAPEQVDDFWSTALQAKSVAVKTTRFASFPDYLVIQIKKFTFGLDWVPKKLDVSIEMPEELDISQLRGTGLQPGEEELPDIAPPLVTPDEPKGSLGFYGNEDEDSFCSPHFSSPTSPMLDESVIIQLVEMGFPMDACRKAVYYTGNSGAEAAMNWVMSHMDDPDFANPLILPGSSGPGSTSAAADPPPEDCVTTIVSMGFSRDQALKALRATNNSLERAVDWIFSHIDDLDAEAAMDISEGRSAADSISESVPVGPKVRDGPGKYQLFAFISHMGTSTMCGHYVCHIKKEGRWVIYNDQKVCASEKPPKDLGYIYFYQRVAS
Outline: as §1

[6] = molecular target: USP54 (UniProt Q70EL1)
Outline: as §1

[7] = molecular target: USP7 (UniProt Q93009)
Outline: as §1

[8] = molecular target: T5, USP8 (UniProt P40818)
T5 sequence (whole entry): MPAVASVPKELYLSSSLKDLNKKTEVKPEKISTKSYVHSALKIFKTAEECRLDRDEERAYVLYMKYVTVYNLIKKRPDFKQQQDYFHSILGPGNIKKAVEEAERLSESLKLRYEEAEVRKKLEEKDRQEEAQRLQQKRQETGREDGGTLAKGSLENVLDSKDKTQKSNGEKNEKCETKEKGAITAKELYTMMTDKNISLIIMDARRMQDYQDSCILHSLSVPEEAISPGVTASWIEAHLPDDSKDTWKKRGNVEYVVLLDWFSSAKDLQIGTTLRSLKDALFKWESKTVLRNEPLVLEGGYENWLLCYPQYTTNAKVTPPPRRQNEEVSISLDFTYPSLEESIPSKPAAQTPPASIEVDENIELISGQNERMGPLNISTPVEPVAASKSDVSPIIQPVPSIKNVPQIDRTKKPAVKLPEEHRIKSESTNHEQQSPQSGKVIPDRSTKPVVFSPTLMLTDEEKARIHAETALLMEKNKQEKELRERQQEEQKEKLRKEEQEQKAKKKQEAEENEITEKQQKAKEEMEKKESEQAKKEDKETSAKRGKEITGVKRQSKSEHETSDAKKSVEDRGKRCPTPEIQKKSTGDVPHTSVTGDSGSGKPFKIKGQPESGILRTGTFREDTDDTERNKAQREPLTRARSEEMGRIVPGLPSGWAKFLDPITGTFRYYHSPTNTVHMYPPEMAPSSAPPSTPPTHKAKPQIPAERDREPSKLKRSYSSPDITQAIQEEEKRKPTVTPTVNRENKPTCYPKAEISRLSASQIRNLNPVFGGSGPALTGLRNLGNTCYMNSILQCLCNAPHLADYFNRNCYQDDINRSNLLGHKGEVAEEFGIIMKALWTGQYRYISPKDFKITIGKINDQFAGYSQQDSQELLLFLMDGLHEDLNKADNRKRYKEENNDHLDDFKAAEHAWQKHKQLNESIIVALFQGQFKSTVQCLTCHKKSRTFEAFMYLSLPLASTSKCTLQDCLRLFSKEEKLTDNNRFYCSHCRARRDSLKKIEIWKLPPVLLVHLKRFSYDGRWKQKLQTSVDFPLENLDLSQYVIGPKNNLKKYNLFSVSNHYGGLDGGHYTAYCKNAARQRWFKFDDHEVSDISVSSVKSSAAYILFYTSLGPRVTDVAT
Outline: as §1

Measured: log2 ratio of Biotin-Ahx-Ub-VS probe labelling

Chain of USP54 (Q70EL1 whole entry): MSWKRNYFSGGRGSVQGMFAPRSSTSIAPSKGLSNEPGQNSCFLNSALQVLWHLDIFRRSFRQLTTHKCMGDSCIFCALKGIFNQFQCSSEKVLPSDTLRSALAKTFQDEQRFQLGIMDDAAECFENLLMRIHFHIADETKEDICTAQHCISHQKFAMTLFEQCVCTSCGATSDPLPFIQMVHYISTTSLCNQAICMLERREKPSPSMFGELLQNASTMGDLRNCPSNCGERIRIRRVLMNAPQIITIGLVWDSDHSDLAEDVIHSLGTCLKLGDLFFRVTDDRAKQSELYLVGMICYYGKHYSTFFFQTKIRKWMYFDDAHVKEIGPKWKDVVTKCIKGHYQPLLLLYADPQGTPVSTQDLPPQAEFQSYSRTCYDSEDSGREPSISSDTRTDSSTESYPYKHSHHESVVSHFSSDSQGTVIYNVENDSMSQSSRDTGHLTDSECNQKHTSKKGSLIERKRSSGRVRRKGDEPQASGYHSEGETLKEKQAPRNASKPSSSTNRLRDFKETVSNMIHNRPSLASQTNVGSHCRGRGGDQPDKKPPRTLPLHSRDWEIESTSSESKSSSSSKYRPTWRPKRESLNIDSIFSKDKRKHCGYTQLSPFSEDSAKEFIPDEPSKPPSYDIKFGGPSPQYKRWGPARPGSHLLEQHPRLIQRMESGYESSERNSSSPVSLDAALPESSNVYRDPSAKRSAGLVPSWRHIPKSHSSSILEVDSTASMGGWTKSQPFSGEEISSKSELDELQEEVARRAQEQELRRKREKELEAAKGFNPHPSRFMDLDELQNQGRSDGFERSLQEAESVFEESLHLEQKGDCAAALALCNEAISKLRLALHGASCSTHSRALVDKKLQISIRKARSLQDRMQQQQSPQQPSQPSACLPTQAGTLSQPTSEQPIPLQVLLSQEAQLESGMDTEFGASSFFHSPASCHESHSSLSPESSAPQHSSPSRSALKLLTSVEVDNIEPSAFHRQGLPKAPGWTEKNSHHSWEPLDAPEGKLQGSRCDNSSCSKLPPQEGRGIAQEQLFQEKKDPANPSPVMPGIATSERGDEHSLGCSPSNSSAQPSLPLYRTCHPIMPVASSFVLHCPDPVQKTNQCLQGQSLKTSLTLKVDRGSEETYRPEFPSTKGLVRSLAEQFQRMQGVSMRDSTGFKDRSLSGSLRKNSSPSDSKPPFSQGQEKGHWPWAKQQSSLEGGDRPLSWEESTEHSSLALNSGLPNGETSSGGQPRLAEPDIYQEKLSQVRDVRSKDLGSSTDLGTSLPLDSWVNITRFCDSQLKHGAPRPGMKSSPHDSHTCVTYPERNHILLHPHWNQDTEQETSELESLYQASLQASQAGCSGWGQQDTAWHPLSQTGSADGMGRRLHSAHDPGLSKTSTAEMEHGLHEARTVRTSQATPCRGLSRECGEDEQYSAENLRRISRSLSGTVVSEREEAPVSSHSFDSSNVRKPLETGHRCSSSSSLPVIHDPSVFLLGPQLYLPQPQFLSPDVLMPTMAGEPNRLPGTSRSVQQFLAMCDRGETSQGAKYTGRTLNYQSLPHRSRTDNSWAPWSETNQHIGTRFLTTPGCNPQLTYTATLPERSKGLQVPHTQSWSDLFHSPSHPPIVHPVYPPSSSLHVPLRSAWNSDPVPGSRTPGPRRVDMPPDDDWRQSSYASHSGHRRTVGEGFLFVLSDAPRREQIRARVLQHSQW
Chain of USP7 (Q93009 whole entry, looked up): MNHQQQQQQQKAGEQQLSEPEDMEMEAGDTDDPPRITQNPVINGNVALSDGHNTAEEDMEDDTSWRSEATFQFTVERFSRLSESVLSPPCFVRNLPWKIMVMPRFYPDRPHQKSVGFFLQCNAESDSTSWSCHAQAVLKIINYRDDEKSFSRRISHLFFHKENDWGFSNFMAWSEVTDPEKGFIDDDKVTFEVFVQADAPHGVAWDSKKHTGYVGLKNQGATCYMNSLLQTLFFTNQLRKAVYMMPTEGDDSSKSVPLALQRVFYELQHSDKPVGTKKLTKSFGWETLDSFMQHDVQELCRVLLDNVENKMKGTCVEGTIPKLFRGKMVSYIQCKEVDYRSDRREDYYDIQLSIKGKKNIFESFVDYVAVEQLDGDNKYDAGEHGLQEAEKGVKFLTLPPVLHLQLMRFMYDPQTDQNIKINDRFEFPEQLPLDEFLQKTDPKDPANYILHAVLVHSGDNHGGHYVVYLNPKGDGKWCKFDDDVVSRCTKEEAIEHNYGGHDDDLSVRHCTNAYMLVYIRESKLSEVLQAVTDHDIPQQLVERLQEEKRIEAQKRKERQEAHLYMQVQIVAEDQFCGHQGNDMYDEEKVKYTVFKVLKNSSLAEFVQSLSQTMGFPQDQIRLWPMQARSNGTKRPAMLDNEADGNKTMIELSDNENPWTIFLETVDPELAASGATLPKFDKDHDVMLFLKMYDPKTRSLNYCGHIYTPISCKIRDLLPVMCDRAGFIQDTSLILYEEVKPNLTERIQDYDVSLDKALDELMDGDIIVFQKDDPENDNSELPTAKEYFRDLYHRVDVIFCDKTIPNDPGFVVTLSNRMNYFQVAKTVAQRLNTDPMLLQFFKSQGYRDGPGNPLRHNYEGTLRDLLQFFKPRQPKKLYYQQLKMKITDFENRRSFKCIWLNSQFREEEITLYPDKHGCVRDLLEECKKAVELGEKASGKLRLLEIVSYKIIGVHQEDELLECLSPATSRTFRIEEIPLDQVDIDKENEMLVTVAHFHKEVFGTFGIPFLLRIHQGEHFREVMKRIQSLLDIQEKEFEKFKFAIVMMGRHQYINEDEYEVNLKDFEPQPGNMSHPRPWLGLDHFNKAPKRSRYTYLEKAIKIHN
Chain of USP46 (P62068 whole entry): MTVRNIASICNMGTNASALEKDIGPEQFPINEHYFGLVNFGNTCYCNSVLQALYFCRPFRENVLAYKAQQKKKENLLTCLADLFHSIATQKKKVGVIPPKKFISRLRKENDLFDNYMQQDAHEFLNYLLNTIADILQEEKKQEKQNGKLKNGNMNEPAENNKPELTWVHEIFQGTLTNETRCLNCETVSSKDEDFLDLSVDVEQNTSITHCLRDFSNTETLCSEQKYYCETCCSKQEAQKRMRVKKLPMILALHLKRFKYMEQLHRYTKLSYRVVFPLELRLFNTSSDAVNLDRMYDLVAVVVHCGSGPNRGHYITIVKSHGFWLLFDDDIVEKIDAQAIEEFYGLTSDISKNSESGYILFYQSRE

CC(=O)C1CCCCN1C(=O)CCl (stereo not drawn)
inactive: [1] 0.359 | [2] 0.0148 | [3] -0.0598 | [4] -0.362 | [5] -0.139 | [6] 0.498 | [7] -0.172 | [8] 0.076
